The values that follow come from ChEMBL document CHEMBL4513216, “Probing the Open Global Health Chemical Diversity Library for Multistage-Active Starting Points for Next-Generation Antimalarials” (ACS Infect Dis, 2020).

About 8,600 (12%) of roughly 69,000 compounds showed an effect of 50% or more. Only a selection was taken, and strong results are over-represented in it overall.

This experiment concerns Plasmodium berghei. In words: Screen against P. berghei liver stage (PbLuc), transformed with Luciferase, at 10uM. In kind it is functional, HepG2. Conditions: tested at 10 uM.
As to `CCc1cccc(C)c1NC(=O)c1ccccc1N(C)S(C)(=O)=O`, the INHIBITION is 25.8%.
Next, `Cc1cnc(-c2nc(NC3CCCC3)ncc2-c2onc(C)c2C)cn1`: -29.8%; `CC(C)c1nc(CN(C)C2CCN(CCS(C)(=O)=O)C2)no1` (stereo unspecified): 33.7%.
As to `Cc1nn(C)c(N2CCOCC2)c1CNCc1ccoc1C`, the INHIBITION is reported as -29.8%.
As for `Cc1ccc(N2CCC(C(O)Cc3ccccc3)CC2)nn1` (stereo unspecified), the INHIBITION is -2.97%.
For `CC(C)c1cncnc1N1CC[C@H](N2CCOCC2)[C@H](CCCO)C1`, the INHIBITION is given as 30.5%.
Take `Cc1ccc(S(=O)(=O)N(CC(N)=O)CC(C)C)cc1C`: the INHIBITION was -14.2%.
As for `Cc1ccc(C(=O)N2CCCN(Cc3cccs3)CC2)n1C`, the figure is 6.683%; as for `COc1ccc(C(C)NCc2scnc2C)cc1Cn1cccn1` (stereo unspecified), 35.3%.
Take `CCC(COC)NC(=O)N1CCC(n2ccc(C(F)(F)F)n2)CC1` (stereo unspecified): the INHIBITION is listed as -15.1%.
As for `CCOCCN1CCN(CCC(=O)N2CCCCC2)CC1`, the figure is 64.1%.
Next, `CCN(Cc1cccc2c1OCO2)C(=O)NCCOC`: 31.3%; `COc1ccccc1C(=O)NC(c1ccccn1)C1CCC(CN)CC1` (stereo unspecified): 44.1%; `Cc1ccccc1CS(=O)(=O)Cc1nc(C2CC2)no1`: 9.16%.
Turning to `CN1C(=O)C2(CCN(C(=O)c3ccccc3)CC2)c2cccc(F)c21`, the INHIBITION was 43.8%.
As for `Cc1ncsc1-c1cc(C(=O)NCCO)ccn1`, the figure is 42.6%; as for `COCCN1CCC2(COCc3c(C)nc(N4CCOCC4)nc32)C1` (stereo unspecified), -24.8%.
On to `OC1(CN2CCCCC2)CCN(c2nccc(C(F)(F)F)n2)C1` (stereo unspecified), for which the INHIBITION is 46.7%.
On to `CCn1cc(CN2CCCN(C(=O)C3(C)CCOCC3)CC2)cn1`, for which the INHIBITION came out at 55.4%.
Next, `O=c1cc2c(nn1CN1CCSCC1)CCC2`: 51%.
As for `Cc1noc(NC(=O)c2ccc(Br)o2)n1`, the figure is 31.9%; as for `Cc1nc(-c2ccsc2)ccc1C(=O)N(C)CC(F)(F)F`, -4.12%.
For the compound `COc1cccc(C=CCCN2CCC(C(=O)N3CCCC3)CC2)c1`, the INHIBITION is recorded as -16.1%.
Next, `COc1ccccc1-n1cc(C(=O)NCCn2nc(C)nc2C)cn1`: 32.8%; `Cc1nc(C)c(C(=O)N2Cc3ccccc3OCC2Cn2ccnc2)s1` (stereo unspecified): 51.7%.
Take `CCc1ncc(CN[C@@H]2CCCN(C(C)=O)[C@H]2c2ccc(C)s2)cn1`: the INHIBITION was 23.2%.
In the case of `CC(C)CCN1CCc2cc(C(=O)N(C)C)c(NCC3CC3)nc2CC1`, the INHIBITION is -35%.
Consider `CNC(=O)C1CN(C(C)C)CCN1c1ncccn1` (stereo unspecified), for which the INHIBITION came out at 47.1%.
In the case of `CCNC(=O)C1(Cc2cc(-c3ccccc3)no2)CCCN(C)C1` (stereo unspecified), the INHIBITION is 10.9%.
For the compound `Cc1cc2nc(CN(C)c3ccc(Cl)cc3)cc(=O)n2o1`, the INHIBITION came out at 56%.
As for `COc1cccc(OCC(=O)N(C)c2cccnc2N(C)C)c1`, the INHIBITION came out at 33.1%.
Next, `CC(C)C(=O)N1CCC12CCCN(C(=O)c1ccccc1)C2` (stereo unspecified): 36.2%; `CCS(=O)(=O)N1CCC2(CCCN(Cc3cc(OC)ccc3F)C2)C1` (stereo unspecified): -14%.
As for `N#Cc1cccc(NC(=O)N[C@H](CO)Cc2ccc(O)cc2)c1`, the figure is 60.9%; as for `Cn1nc(C(=O)N2CCOCC2)c2c1CN(CC1CC1)C2`, 48.4%; as for `Cn1ncc2c(N3CCCC4(CCNC4)C3)nc(C(C)(C)C)nc21` (stereo unspecified), 63.8%.
Turning to `O=C1N(c2ccsc2)CCC12CCCN(Cc1cccnc1)C2` (stereo unspecified), the INHIBITION is reported as -18.2%.
As for `Cc1ccc(CC2COCCN(S(C)(=O)=O)C2)nc1` (stereo unspecified), the figure is -24.4%; as for `O=C(CSC1=NS(=O)(=O)c2cc(F)ccc2N1)Nc1ccc(Cl)c(Cl)c1`, 57.3%; as for `O=C(c1cccs1)N1CCc2ncc(Cn3cncn3)n2CC1`, 22.9%.
As for `Cn1cc(-c2cccc(CNC(=O)N3CCC[C@@H]3CO)c2)cn1`, the figure is -21.6%.
As for `CC(=O)N[C@@H]1C[C@H](c2ccc(OCCO)cc2)OC2(CCOCC2)C1`, the figure is 18.3%; as for `O=C(Nc1cc(Cl)ccc1N1CCCCC1)c1ccccn1`, 56.3%.
As for `COc1ccccc1CC(=O)N1CCCC(CNS(C)(=O)=O)C1` (stereo unspecified), the INHIBITION amounted to 4.623%.
As for `COc1ccc(CN2CCCN(C(=O)C(C)n3ccnc3)CC2)cc1` (stereo unspecified), the figure is 18.55%; as for `Cc1cnn(CC2CCN(CC(O)COc3ccc(F)cc3)CC2)c1` (stereo unspecified), 56.1%; as for `Cc1ccc(S(=O)(=O)N2CCc3ccc(F)cc32)cc1C(=O)O`, -3.2%.
As for `CCC(C(=O)NC1CCCC1)n1ccc2ncccc2c1=O` (stereo unspecified), the figure is -13.2%; as for `O=S(=O)(C1CC1)N1C[C@H](Oc2ccccn2)[C@H]2OCCC[C@H]21`, 15.4%; as for `c1ccc(OCc2noc3c2CN(c2ncccn2)CC3)nc1`, 24.6%.
As for `COc1cccc(OCC(=O)NS(=O)(=O)c2ccc(Br)s2)c1`, the figure is 17.5%; as for `OC(COc1ccccc1)CN1CCc2c(ncn2C2CC2)C1` (stereo unspecified), 5.97%.
For the compound `CC(NC(=O)CNCCn1cccn1)c1ccc2c(c1)OCCO2` (stereo unspecified), the INHIBITION is reported as 24.8%.
Next, `COCCOc1ncccc1C(=O)N1CCCCC1c1nccs1` (stereo unspecified): -38.7%; `O=C(NCc1ccnc(-n2cccn2)c1)C1CC(=O)N(CC2CC2)C1` (stereo unspecified): -25.9%; `CC(C)NC(=O)[C@@H]1CC[C@@H]2[C@@H](CCN2Cc2cn(C)c3ccccc23)O1`: 65.1%.
As for `CCOC(=O)[C@]12CCCN(Cc3nccs3)C[C@H]1CN(CCN(C)C)C2`, the figure is 15.1%; as for `O=C(NCCNc1cnccn1)N1CCN(Cc2cccnc2)CC1`, 65.5%.
Next, `CCCC(=O)Nc1ccc2c(c1)C1(CCOCC1)CN2CCOC`: 52.1%; `CS(=O)(=O)NC1CCCN(C(=O)c2cccnc2)C1` (stereo unspecified): -16%; `Cc1c[nH]nc1C1CCCCN1C(=O)CC1(O)CCCCC1` (stereo unspecified): 24.8%.
Regarding `CCOCCNC(=O)c1cccnc1N1CCCC1c1ccccn1` (stereo unspecified), the INHIBITION turned out to be -31%.
`Fc1ccc(CN2CCO[C@H]3[C@H](OCC4CCCC4)CC[C@@H]32)cc1`: the INHIBITION was determined as 66.8%.
Take `Cc1c(Br)cnn1CC(=O)Nc1ccon1`: the INHIBITION worked out at 34.2%.
Next, `Cc1csc(NC(=O)C2CSCCC(=O)N2)n1` (stereo unspecified): 24.5%.
As for `CCc1ncc2c(n1)CN(CC(=O)Nc1cc(C)no1)CC2`, the figure is -25.8%.
